Screening data: PubChem BioAssay, several laboratories
CYP2C19 activ: activators of human cytochrome P450 2C19. 96,000 tested, under 10 active. activation factor at 5 µM. recombinant CYP2C19, luciferin-H EGE luminescence; active compounds read high; 0 = fully inhibited enzyme, 1 = untreated enzyme;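 active = activation factor of at least 2 at 5 µM in the primary screen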;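 also: 0 = wells with 2.5 mM tranylcypromine and 1 = vehicle-only wells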
CYP2C19 inh: blocks human cytochrome P450 2C19. P33261. inhibition, % at 5 µM. 21% of 96,000 active. CYP2C19 Supersomes, luciferin-H EGE luminescence, 30 min;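 active = CYP2C19 inhibition above a set limit at 5 µM in the primary screen, cut at about 50% in these data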;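 also: plate controls were negative control wells for no effect and 2.5 mM tranylcypromine positive control for full effect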
Measles CPE: protection of cells from measles virus; Measles virus-infected cells, CPE protection, absorbance; protection (pct of control), % at 4 µM; 1.5% of 140,000 active; in the data active = protection mostly above about 24%, no sharp cut-off; inactive = mostly below about 26%
CYP2C9 inhib: human CYP2C9 inhibition | inhibition, % at 5 µM | 20% of 96,000 active | CYP2C9 Supersomes, luciferin-H conversion, luminescence | AID 777;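 active = blocking of liver enzyme CYP2C9 beyond about 50% at 5 µM, limit read from the data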
Target sequence (P11712 whole entry, looked up): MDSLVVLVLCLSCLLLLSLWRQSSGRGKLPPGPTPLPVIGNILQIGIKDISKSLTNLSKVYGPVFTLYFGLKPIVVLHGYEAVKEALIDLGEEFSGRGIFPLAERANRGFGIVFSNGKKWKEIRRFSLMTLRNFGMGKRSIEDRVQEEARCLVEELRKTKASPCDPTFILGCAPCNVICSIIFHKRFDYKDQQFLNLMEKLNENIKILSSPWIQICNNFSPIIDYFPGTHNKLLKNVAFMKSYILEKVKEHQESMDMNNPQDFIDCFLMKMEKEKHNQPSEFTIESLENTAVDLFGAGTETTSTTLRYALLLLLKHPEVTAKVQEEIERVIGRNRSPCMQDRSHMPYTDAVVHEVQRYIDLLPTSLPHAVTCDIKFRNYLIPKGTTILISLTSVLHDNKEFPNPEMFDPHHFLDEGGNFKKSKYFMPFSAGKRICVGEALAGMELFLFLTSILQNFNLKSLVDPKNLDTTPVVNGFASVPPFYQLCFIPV
CYP2C9 activ: increases human cytochrome P450 2C9 activity. P11712. recombinant CYP2C9, luciferin-H conversion, luminescence; active compounds read high; factor 1 = untreated enzyme, 0 = blocked. activation factor at 5 µM. 1.4% of 96,000 active. AID 1024;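 active = activation factor of 2 or more for CYP2C9 at a 5 µM dose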;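 also: 0 = sulfaphenazole-blocked wells and 1 = vehicle-only wells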
* hit, by the source's call; . = not tested or not shown. An excerpt weighted towards active compounds, which were near 22% of everything screened.

SMILES	CYP2C19 activ	CYP2C19 inh	Measles CPE	CYP2C9 inhib	CYP2C9 activ
O=C(Nc1ccc2oc(-c3ccc4ccccc4c3)nc2c1)c1ccc2c(c1)OCCO2	1	1	6	7	0.9
O=C(C1CCCN1S(=O)(=O)c1cccc2cccnc12)N1CCc2ccccc21 (stereo not drawn)	0.3	70*	14	62*	0.4
O=C1CC(c2ccc(Br)cc2)NC(c2ccc(Br)cc2)C1c1ccccc1 (stereo not drawn)	.	.	53*	.	.
CCn1c2ccccc2c2cc(/C=N/n3cn[nH]c3=S)ccc21	0.2	81*	11	32	0.7
Cc1ccc(Cl)cc1N1CCN(S(=O)(=O)c2cccc(S(=O)(=O)N3CCCC3)c2)CC1	0.4	64*	12	87*	0.1
Cc1onc(-c2c(F)cccc2Cl)c1C(=O)NCc1cccs1	0.2	85*	13	84*	0.2
Cn1c(=O)oc2cc(S(=O)(=O)N3CCC(C(=O)N4CC=C(c5ccccc5)CC4)CC3)ccc21	0.3	73*	3	-5	1.1
CCN(CC)c1ccc(NC(=O)COC(=O)CCC(=O)c2ccc(F)cc2)cc1	0.8	21	12	2	1
CN(C)CCNC(=O)c1cc2c(s1)-c1ccccc1OC2	1	4	5	3	1
O=C(c1noc2c1CCc1ccccc1-2)N1CCCc2ccccc21	0.5	52*	4	-45	1.5
CCSc1nnc2c(Cl)cc(Cl)cn12	1	-3	0	-10	1.1
CC(=C/c1ccccc1)/C=N/n1cnnc1	0.1	94*	13	14	0.9
Cc1cc(C)c(S(C)(=O)=O)c(Sc2ccc(Cl)cc2)n1	0.5	45	8	65*	0.3
O=C(C1CCN(S(=O)(=O)c2cccc3nsnc23)CC1)N1CCCc2ccccc21	0.9	11	3	4	1
CCc1cccc(CC)c1NC(=O)CCCSc1nc2ccccc2s1	.	.	3	.	.
COc1ccc(NC(=O)c2ccco2)cc1NC(=O)c1cccs1	0.4	57*	12	55*	0.4
O=C(CSc1nnc(-c2ccccc2)o1)c1nnc(-c2ccccc2)o1	0.9	9	16	74*	0.3
COc1ccc(NC(=O)Cc2nnc(SCC(=O)Nc3cc(C)ccc3OC)n2C)cc1	0.1	95*	8	-16	1.2
CCCCn1cnc2c([nH]c3ccccc32)c1=O	0.7	32	13	0	1
COc1ccc(-c2[nH]ncc2-c2ccc3c(c2)OCCO3)c(O)c1	0.4	61*	6	66*	0.3
CCC(C)c1ccc(NC(=S)Nc2ccc(OC)c(OC)c2)cc1 (stereo not drawn)	.	.	13	.	.
CCCN1CCC(N(C)CCc2ccc(OC)c(OC)c2)CC1	1.1	-8	5	-6	1.1
CCOC(=O)c1ccc(NC(=O)C2CCCN(S(=O)(=O)c3ccc(F)cc3)C2)cc1 (stereo not drawn)	0.7	34	11	31	0.7
COc1ccc(NC(=O)CC2C(=O)N(CCc3ccccc3)C(=S)N2Cc2cccnc2)cc1 (stereo not drawn)	0.1	90*	19	92*	0.1
COc1ccc(/C=C/C(=O)O)cc1COc1ccccc1C	.	.	10	.	.
SMILES	CYP2C19 activ	CYP2C19 inh	Measles CPE	CYP2C9 inhib	CYP2C9 activ
COc1ccc([N+](=O)[O-])cc1NC(=S)Nc1ccccc1	0.5	50*	9	42	0.6
O=C(CCNc1ccc(F)c(Cl)c1)c1ccco1	0.7	32	2	20	0.8
Cc1cc2cc(CN(Cc3cccs3)S(=O)(=O)c3ccc4c(c3)OCCO4)c(=O)[nH]c2cc1C	.	.	24	.	.
CCN=c1scc(C)n1/N=C/c1ccsc1	0.4	60*	20	38	0.6
O=C(Cn1cc(C(F)(F)F)ccc1=O)NC(c1ccccc1)c1ccccc1	.	.	3	.	.
CCSc1nnc(-c2cccnc2)n1Cc1ccco1	1	0	9	0	1
Brc1cccc(-c2nc(-c3ccncc3)no2)c1	0	97*	2	52*	0.5
COc1ccc(-c2csc(NC(=O)c3ccco3)n2)cc1	.	.	1	.	.
NC(=O)C1(N2CCCCC2)CCN(c2nc(-c3ccccc3)cs2)CC1	0	95*	13	88*	0.1
CSc1nc(SCC(=O)NCc2ccco2)c2c3c(sc2n1)COC(C)(C)C3	0.9	12	7	26	0.7
CCc1ccccc1Nc1nc(N)nc(COC(=O)c2cccn2C)n1	0.5	50	78*	-3	1
CC(Oc1ccc(Cl)cc1Cl)C(=O)NCCCn1ccnc1 (stereo not drawn)	0	100*	5	99*	0
O=C(NCc1ccccc1)NC1CC2CCC(C1)N2Cc1ccco1 (stereo not drawn)	0.8	24	8	10	0.9
Cc1cc(C)n(-c2ncnc3sc4c(c23)CCCC4)n1	0.4	57*	14	13	0.9
COc1cccc(-c2cc(C(=O)NCCc3ccccc3)no2)c1	0.9	12	-1	20	0.8
CCCC(=O)NC(c1ccco1)c1c(O)ccc2ccccc12 (stereo not drawn)	0	97*	4	90*	0.1
COc1ccc(NS(=O)(=O)c2ccc(NS(=O)(=O)c3ccc(C)cc3)cc2)nn1	1	-3	3	66*	0.3
CCOC(=O)CCC(NC(=O)c1ccc(NCN2C(=O)c3ccccc3C2=O)cc1)C(=O)OCC (stereo not drawn)	0.8	18	9	55*	0.4
CC(Sc1nc2cc(Cl)ccc2s1)C(=O)Nc1cccc(S(=O)(=O)N2CCOCC2)c1 (stereo not drawn)	.	.	6	.	.
CCC1SC2=NC(C)=C(C(=O)OCCOC)C(c3ccc(C(=O)OC)cc3)N2C1=O (stereo not drawn)	0.3	65*	5	65*	0.3
Clc1ccc(OCCn2ccnc2)c(Br)c1	0	97*	3	95*	0.1
O=C(COc1ccccc1)NCC(c1cccs1)N1CCOCC1 (stereo not drawn)	.	.	38	.	.
O=C(CSc1nc2ccccc2s1)N1CCN(C(=O)c2ccco2)CC1	0.9	14	15	27	0.7
Cc1ccc(-n2cc(C(=O)c3ccccc3O)cn2)cc1	0.4	61*	1	-5	1.1
O=C(O)CSc1nc2ccccc2o1	1.3	-25	20	-20	1.2
SMILES	CYP2C19 activ	CYP2C19 inh	Measles CPE	CYP2C9 inhib	CYP2C9 activ
Cc1ccc(NC(=O)N2CCN(c3ccccn3)CC2)cc1	0.9	13	16	8	0.9
Cc1ccc(-c2nc3cnccn3c2Nc2ccc3c(c2)OCO3)cc1	0.2	78*	25	86*	0.1
COC(=O)c1ccc(/C=N/OCC(=O)NC2CCCCCCC2)cc1	0.8	16	2	65*	0.4
Cc1cc(=O)oc2ccc(OCC(=O)N(Cc3ccc(F)cc3)Cc3ccco3)cc12	0.1	86*	11	89*	0.1
Cc1ccc(-n2c(SCC3CCCCO3)nnc2-c2ccco2)cc1 (stereo not drawn)	0.9	13	6	58*	0.4
CC(=O)N(C)c1ccc(OCC(O)Cn2c3ccc(Cl)cc3c3cc(Cl)ccc32)cc1 (stereo not drawn)	0.7	31	6	54*	0.5
O=C(NCc1ccc(C(F)(F)F)cc1)C1CC(c2c(Cl)cccc2Cl)=NO1 (stereo not drawn)	0.4	64*	13	26	0.7
C=CCOc1c(Cl)cc(CNc2ccc(N(C)C)cc2)cc1OC	0	96*	5	72*	0.3
